Assay outcomes as filed in PubChem.
Six1-Eya2 inh: qHTS Assay for Inhibitors of the Six1/Eya2 Interaction; 360,000 compounds, 0.56% hits; activity change, % (concentration not given with the values); AID 651725, 2012; AlphaScreen GST-Six1/His-Eya2 binding, biochemical; stronger effect = lower value; in the data active = activity change below about -65%; inconclusive = mostly about -30% to -63%
Target sequence (O00167 whole entry, looked up): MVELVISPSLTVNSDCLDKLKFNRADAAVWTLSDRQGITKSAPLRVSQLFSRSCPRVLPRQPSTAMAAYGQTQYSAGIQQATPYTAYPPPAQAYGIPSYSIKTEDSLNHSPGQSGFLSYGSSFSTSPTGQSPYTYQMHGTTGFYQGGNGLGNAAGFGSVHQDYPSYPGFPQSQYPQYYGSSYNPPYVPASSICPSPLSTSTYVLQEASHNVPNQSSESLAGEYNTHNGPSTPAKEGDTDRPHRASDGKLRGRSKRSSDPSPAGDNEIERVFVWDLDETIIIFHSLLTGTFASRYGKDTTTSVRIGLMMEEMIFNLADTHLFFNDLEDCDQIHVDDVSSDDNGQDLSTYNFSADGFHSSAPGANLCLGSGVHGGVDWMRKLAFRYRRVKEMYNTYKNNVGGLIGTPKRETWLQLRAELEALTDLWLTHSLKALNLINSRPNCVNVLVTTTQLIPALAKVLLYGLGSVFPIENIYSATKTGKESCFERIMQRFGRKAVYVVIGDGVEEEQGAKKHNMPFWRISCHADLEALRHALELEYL
Target sequence (Q15475 whole entry, looked up): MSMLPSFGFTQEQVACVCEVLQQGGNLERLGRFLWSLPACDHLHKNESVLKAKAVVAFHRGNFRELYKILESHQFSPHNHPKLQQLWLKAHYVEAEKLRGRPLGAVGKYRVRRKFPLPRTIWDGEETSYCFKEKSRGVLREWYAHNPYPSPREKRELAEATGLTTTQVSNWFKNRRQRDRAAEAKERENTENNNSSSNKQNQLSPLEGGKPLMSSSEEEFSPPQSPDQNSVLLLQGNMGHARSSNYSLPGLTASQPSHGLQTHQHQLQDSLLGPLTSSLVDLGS
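Homogeneous AlphaScreen proximity assay pairing GST-Six1 with His-tagged Eya2 (added as 5X mix: 250 nM and 500 nM) in 50 mM Tris pH 8.0, 300 mM NaCl, 1 mM TCEP. Glutathione donor and nickel acceptor beads; 1 h, 37 °C, dark.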
DT40 TDP1 CPT: qHTS for Inhibitors of human tyrosyl-DNA phosphodiesterase 1 (TDP1): qHTS in cells in presence of CPT; chicken DT40 Tdp1-/-;hTDP1 cells + 20 nM CPT, ATP luminescence, 48 h; Potency, µM (top dose mostly 46.2 µM), hits mostly inhibitors; 420,000 compounds, 12% hits; note: nearly all actives have a fitted effect of over 55% in size
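Chicken DT40 Tdp1-/- cells stably complemented with human TDP1 were seeded at 400 cells/well in medium containing 20 nM camptothecin, exposed to pin-transferred compounds, and grown at 37 °C for at least 48 hr. Viability was read as ATP luminescence.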
DT40 TDP1 no CPT: qHTS for Inhibitors of human tyrosyl-DNA phosphodiesterase 1 (TDP1): qHTS in cells in absence of CPT; DT40 Tdp1-/- hTDP1 cells, no CPT, ATP luminescence, 48 h; Potency, µM (top dose mostly 46.2 µM), most hits filed as inhibitors; 420,000 compounds, 15% hits; AID 686978, 2013; note: nearly all actives have a fitted effect of over 55% in size
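Cells were dispensed at 400 per well, compounds added by pin tool, plates incubated ≥48 hr at 37 °C, then CellTiter-Glo added for 30 min at room temperature before luminescence reading. Line: DT40 Tdp1-/- complemented with hTDP1; camptothecin omitted.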
TDP1 block: qHTS Assay for Inhibitors of Tyrosyl-DNA Phosphodiesterase (TDP1) | Potency, µM (titrated, usually from 130 µM), actives largely listed as inhibitors | Tyrosyl-DNA phosphodiesterase 1 (Homo sapiens), Q9NUW8 | 350,000 compounds, 0.28% hits | AID 485290, 2010 | recombinant TDP1, AlphaScreen DNA substrate cleavage; note: nearly all actives have a fitted effect of over 40% in size
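Enzyme-compound mixtures sat 15 min at room temperature, followed by a 5 min reaction with 15 nM final substrate and 10 min with AlphaScreen beads. Recombinant human Tdp1 was used at 1 nM final.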
IL1B secr inh: qHTS for Inhibitors of Inflammasome Signaling: IL-1-beta AlphaLISA Primary Screen | 360,000 compounds, 4.7% hits | AID 743279, 2014 | THP-1 LPS/ATP IL-1B secretion, AlphaLISA, 16 h; stronger effect = lower value | activity change, % at 57.5 µM; in the data active = activity change below about -50%; inconclusive = mostly about -30% to -49%
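THP-1 cells pretreated 1 hr with compounds (up to 57.5 uM final), then stimulated with LPS (250 ng/mL final) plus ATP (1.25 mM final); secreted IL-1B measured by AlphaLISA after 16 hr, decreased signal indicating inhibition.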
CtBP-E1A inh: qHTS Assay for Inhibitors of the CtBP/E1A Interaction; AlphaScreen GST-E1A/His-CtBP binding, 1536-well; stronger effect = lower value; activity change, % (test concentration not listed); 340,000 compounds, 0.49% hits; AID 651724, 2012; in the data active = activity change below about -65%; inconclusive = mostly about -30% to -63%
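In 5 uL wells, 23 nL compound meets equimolar GST-E1A and His-CtBP (5X stock 125 nM each) for 2 h, 37 °C. Beads (5X, 50 ug/mL) then 1 h, 37 °C, dark.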
Hits are given with their value; 0 = inactive; ? = inconclusive; - = not tested or not shown; ! = not active in a repeat; [ ] = another dose, or the depositor's remark. Shown are actives, neighbours in structure and some others; about 18% of the full set was active somewhere. Unless noted, calls come from the whole dose curve; as a rule, active = well fitted curve in the direction sought with a large enough effect; inconclusive = small, poorly fitted or top-dose-only effect, or another doubt; inactive = no such curve, though single readings can be large; an effect the other way counts as inactive or inconclusive.

SMILES	Six1-Eya2 inh	DT40 TDP1 CPT	DT40 TDP1 no CPT	TDP1 block	IL1B secr inh	CtBP-E1A inh
COc1ccccc1-n1c(/C=C/c2ccccn2)nc2ccccc2c1=O	0	?	?	-	-	0
Clc1ccc2sc(C3CCNCC3)nc2c1	0	0	0	-	0	0
CC(C)[C@H]1C(=O)O[C@H](C(C)C)C(=O)N(C)[C@@H](C(C)C)C(=O)O[C@H](C(C)C)C(=O)N(C)[C@@H](C(C)C)C(=O)O[C@H](C(C)C)C(=O)N1C	0	3.3µM	4.1µM	0	0	0
COc1ccc2nc(N3CCN(C(=O)CS(=O)(=O)c4ccc(C)cc4)CC3)sc2c1	-	12µM	13µM	0	-	-
Cn1c(=O)oc2cc(S(=O)(=O)N3CCc4ccccc43)ccc21	0	?	0	-	0	0
CCC(=NCc1ccco1)c1c(O)n(-c2ccc(OC)cc2)c(=O)[nH]c1=O	0	0	0	0	0	0
O=[N+]([O-])c1ccc(NC2CCCC2)c2ccncc12	0	?	?	0	0	0
CC(C(=O)c1c[nH]c2ccccc12)N1CCc2ccccc2C1 (centres undefined)	0	16µM	?	0	0	0
O=C(Nc1ccc(Cl)cc1)Nc1nccs1	0	4.1µM	2.9µM	0	0	0
Cc1ccc(S(=O)(=O)N(C)C[C@H]2Oc3c(NC(=O)Nc4cccc5ccccc45)cccc3C(=O)N([C@@H](C)CO)C[C@@H]2C)cc1	-71	16µM	?	0	?	-75
CC(=O)[C@]1(O)CCC2C3CCC4=CC(=O)CC[C@@]4(C)C3CC[C@]21C (some centres undefined)	-	?	0	0	-	-
Brc1cccc(-c2ccccc2)c1	-	-	-	0	-	-
COc1cc([C@@H]2c3cc4c(cc3C(O[C@@H]3O[C@@H]5CO[C@@H](C)O[C@H]5[C@H](O)[C@H]3O)C3COC(=O)[C@@H]32)OCO4)cc(OC)c1OP(=O)(O)O (some centres undefined)	-	0.211µM	0.299µM	-	-	-
CN1CC=C(c2c[nH]c3ccccc23)CC1	0	0	0	0	0	0
O=P(Oc1ccccc1)(N1CCOCC1)N1CCOCC1	0	0	0	-	0	0
Cc1cnc(SCc2ccccn2)nc1C1CCCN(C(=O)c2ccc(-c3ccccc3F)cc2)C1 (centres undefined)	-	?	23µM	-	-	-
Cc1ccc(-c2c(C)n3c4c(=O)n(C)c(=O)n(C)c4nc3n2CCO)cc1	-	0.259µM	0.184µM	0	-	-
N#CC(C#N)=Cc1cc(O)c(O)c(O)c1	-	9.4µM	15µM	0	-	-
Fc1ccc(CNCCc2c[nH]c3ccccc23)cc1	0	?	4.61µM	0	-81.3	0
CNS(=O)(=O)c1ccc(N=Cc2c(O)n(-c3ccc(C)cc3)c(=O)[nH]c2=O)cc1	0	0	0	0	0	0
CC(C)(C)c1csc(NC(=O)Nc2ccccc2)n1	0	0	?	0	-94.3	0
CSCCC(c1nnnn1-c1ccc2c(c1)OCCO2)N1CCC2(CC1)C(=O)NCN2c1ccccc1 (centres undefined)	0	?	?	-	0	0
COc1cc([C@@H]2c3cc4c(cc3[C@H](O)[C@H]3COC(=O)[C@H]23)OCO4)cc(OC)c1OC	0	0.146µM	0.146µM!	0	0	0
COc1ccc(SCC2CN(C)CCC2c2ccc(F)cc2)cc1 (centres undefined)	0	?	?	-	0	0
CN1C(=O)/C(=C/c2cccn2-c2ccc3ccccc3c2)C(=O)NC1=S	-78.8	3.26µM	5.17µM	0	-116.9	0
